Assay outcomes as filed in PubChem.
This is a sample that favours compounds with a hit; in the whole collection about 1.4% have one here.
NPR2 activator – GC-B (human) receptor activation. P20594. HEK293-GC-B cells, CNP EC30, cGMP TR-FRET; 0% at EC30 CNP, 100% saturating CNP. activation, % at 10 µM. actives 0.11% (n = 370,000);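 active means activation at 10 µM reaching about 35% in either raw or pattern-adjusted values, limit read from the data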
FAS TE block – inhibitors of human fatty acid synthase thioesterase domain | P49327 | recombinant FAS-TE, OMFH fluorogenic substrate, fluorescence endpoint | inhibition, % at 15 µM | actives 0.67% (n = 360,000) | AID 602261;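 active means compounds whose normalised, plate-corrected inhibition of enzyme fluorescence in the single-dose primary screen is 50% or more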
A3A deaminase – inhibitors of human APOBEC3A DNA deaminase | P31941 | recombinant A3A, FAM/TAMRA ssDNA deamination fluorescence | inhibition, % at 20 µM | actives 0.41% (n = 330,000);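 active means at least 40% inhibition at 20 µM here, with at most 30% in a related deaminase screen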
Target sequence (P31941 whole entry, looked up): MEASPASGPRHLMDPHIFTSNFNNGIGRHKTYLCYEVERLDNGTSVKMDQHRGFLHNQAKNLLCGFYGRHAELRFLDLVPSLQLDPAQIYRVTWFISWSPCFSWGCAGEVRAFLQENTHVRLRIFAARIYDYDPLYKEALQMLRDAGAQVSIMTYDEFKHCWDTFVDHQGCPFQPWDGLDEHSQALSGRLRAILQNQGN
APOBEC3G inh – inhibitors of human APOBEC3G DNA deaminase. AID 493012. recombinant A3G, ssDNA deamination FAM/TAMRA fluorescence. Q9HC16. inhibition, % at 20 µM. actives 0.28% (n = 330,000);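 active means inhibition of at least 40% at 20 µM, with no more than 30% in the related APOBEC3A deaminase screen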
Target sequence (Q9HC16 whole entry, looked up): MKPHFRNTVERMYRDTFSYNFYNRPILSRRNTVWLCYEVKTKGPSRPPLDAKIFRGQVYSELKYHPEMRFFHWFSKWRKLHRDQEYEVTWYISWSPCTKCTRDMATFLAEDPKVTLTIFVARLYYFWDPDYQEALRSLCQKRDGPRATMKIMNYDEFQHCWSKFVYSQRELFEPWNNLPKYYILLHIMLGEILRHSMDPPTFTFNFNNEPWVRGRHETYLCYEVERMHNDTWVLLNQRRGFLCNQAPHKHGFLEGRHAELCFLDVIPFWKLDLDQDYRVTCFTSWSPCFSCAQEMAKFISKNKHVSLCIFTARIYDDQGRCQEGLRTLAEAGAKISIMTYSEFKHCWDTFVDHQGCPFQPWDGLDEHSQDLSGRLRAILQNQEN
GC-A act – GC-A (human) enzyme activation | AID 1671463 | P16066 | actives 0.14% (n = 370,000) | activation, % at 10 µM | HEK293 GC-A cells, cGMP TR-FRET, EC30 ANP; 0% at EC30 ANP, 100% saturating ANP; in the data active means activation above about 40%
APOBEC3G confirm – confirmation of human APOBEC3G DNA deaminase inhibitors | shares compounds with APOBEC3G inh | recombinant A3G ssDNA deaminase, UDG/FAM-TAMRA fluorescence | inhibition, % at 20 µM | actives 72% (n = 890) | AID 493152;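 active means inhibition reaching a set limit in any replicate at 20 µM, the limit being 80% of the first screen's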
UDG ctr A3G – counter-screen for APOBEC3G inhibitors: E. coli UDG | shares compounds with APOBEC3G inh | UDG counterscreen, FAM/TAMRA oligo fluorescence | inhibition, % at 20 µM | 710 tested, under 10 active | AID 504715;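 active means compounds giving 40% or more inhibition at 20 µM in any one of the three replicates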;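 further: inhibitors lower the FAM signal released by uracil excision and alkaline cleavage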
Large screens that a line does not name were inactive (follow-up assays come after a bar, where shown).

COCc1cc(N2CCNC[C@H]2C)ccc1N1C[C@@H](C)O[C@@H](C)C1	none (no result: FAS TE block, A3A deaminase, APOBEC3G inh)
O=C(CCC(=O)OCC(=O)c1ccc(-c2ccccc2)cc1)Nc1cccc2cccnc12	none
COC(=O)[C@]12C[C@H](CC(=O)NCc3ccc(C)o3)C(=O)N(Cc3ccc4c(c3)OCO4)C1=C[C@H](COCc1ccccc1)O[C@@H]2C	none (no result: FAS TE block, A3A deaminase, APOBEC3G inh)
CN(C)[C@H]1CCN(c2ccc3c(c2)OCCCN(C2CC2)S3(=O)=O)C1	none (no result: FAS TE block, A3A deaminase, APOBEC3G inh)
C=C(C)C(=O)Nc1cccc(C2=NOC3(C2)C[C@@H](C(N)=O)N(C(=O)c2ccc(Cl)cc2)C3)c1 (stereo partly drawn)	APOBEC3G inh 100.4 (no result: NPR2 activator, FAS TE block, GC-A act) | APOBEC3G confirm 90.2 | UDG ctr A3G inactive
N#Cc1c(-c2ccncc2)c2c([nH]c1=S)CCCC2	APOBEC3G inh 45.9 | APOBEC3G confirm 85.0 | UDG ctr A3G inactive
Cc1cc(C)cc(C(=O)OCCN(C)C2CN(Cc3cn(Cc4ccccc4F)nn3)S(=O)(=O)C2)c1 (stereo not drawn)	none (no result: FAS TE block, A3A deaminase, APOBEC3G inh)
COc1ccc(CC(=O)Nc2ccc(C)cc2S(=O)(=O)N2CCOCC2)cc1OC	none (no result: FAS TE block, A3A deaminase, APOBEC3G inh)
CCC(=O)N1CCc2cc(S(=O)(=O)N3CCN(c4cc(Cl)ccc4C)CC3)ccc21	APOBEC3G inh 58.4 | APOBEC3G confirm inactive | UDG ctr A3G inactive
COc1cc2c(cc1OC)CN(C(=O)CCNC(=O)c1ccc(Br)cc1)CC2	none
CCOC(=O)c1ccc(N=c2ssnc2Cl)cc1	APOBEC3G inh 66 | APOBEC3G confirm 79 | UDG ctr A3G inactive
COC(=O)C1CN(Cc2ccc(Cl)cc2)CCS(=O)(=O)N1Cc1cn(Cc2ccccc2)nn1 (stereo not drawn)	none (no result: FAS TE block, A3A deaminase, APOBEC3G inh)
O=[N+]([O-])c1ccccc1/C=N/n1c(-c2cccnc2)n[nH]c1=S	APOBEC3G inh 69 | APOBEC3G confirm 80 | UDG ctr A3G inactive
COc1ccc(-n2c(SCC(=O)C(C)(C)C)nc3c(sc(=S)n3-c3ccccc3)c2=O)c(OC)c1	APOBEC3G inh 40 | APOBEC3G confirm 50 | UDG ctr A3G inactive
Cc1c(Nc2ccc3nonc3c2[N+](=O)[O-])c(=O)n(-c2ccccc2)n1C	none
COc1ccc(N=c2ssnc2Cl)cc1	APOBEC3G inh 70 (no result: NPR2 activator, GC-A act) | APOBEC3G confirm 79 | UDG ctr A3G inactive
O=C(CCC(=O)OCC(=O)c1ccc(Cl)cc1Cl)Nc1cccc2cccnc12	APOBEC3G inh 54.1 | APOBEC3G confirm inactive | UDG ctr A3G inactive
Cc1cccc(NC(=O)c2nc[nH]c2C(=O)N(C)CCO)c1	none (no result: FAS TE block, A3A deaminase, APOBEC3G inh)
CCCc1ccc(C2=Nn3c(nnc3C(C)C)SC2)cc1	APOBEC3G inh 50 (no result: NPR2 activator, GC-A act) | APOBEC3G confirm inactive | UDG ctr A3G inactive
CC(C)(C)C1=Nn2c(nnc2-c2n[nH]c3c2CCC3)SC1	APOBEC3G inh 49 | APOBEC3G confirm 71 | UDG ctr A3G inactive
Cc1ccc(C)c(N(CC(=O)NN=C2CCN(C)CC2)S(=O)(=O)c2ccccc2)c1	APOBEC3G inh 51.1 | APOBEC3G confirm inactive | UDG ctr A3G inactive
CN1CC(O)([C@H](Cc2ccccc2)NC(=O)OC(C)(C)C)OCC1C(=O)NCc1cccc2ccccc12 (stereo partly drawn)	none (no result: FAS TE block, A3A deaminase, APOBEC3G inh)
COc1ccc2ccccc2c1C1CC(=O)N2CN(C3CCCCC3)CSC2=C1C#N (stereo not drawn)	none
Cc1cc(C)n2cnnc2n1	none
C#CCNC(=O)C[C@H]1C[C@@]2(C(=O)OC)C(=C[C@H](C(C)(C)C)O[C@@H]2C)N(Cc2ccco2)C1=O	none (no result: FAS TE block, A3A deaminase, APOBEC3G inh)
COc1ccc(C2CC(=O)N3CN(Cc4ccco4)CSC3=C2C#N)cc1 (stereo not drawn)	none
COc1ccc(-c2cc(=O)oc3c(O)c(O)ccc23)cc1	none
CCn1c(NC2CCCCC2)nc2ccccc21	none
C=C(C)C(=O)Nc1cccc(C2=NOC3(C2)C[C@@H](C(N)=O)N(C(=O)/C=C/CC)C3)c1 (stereo partly drawn)	APOBEC3G inh 91 | APOBEC3G confirm 93 | UDG ctr A3G inactive
C#CCN1CC(N(C)CCOC(=O)c2ccc(F)cc2)CS1(=O)=O (stereo not drawn)	none (no result: FAS TE block, A3A deaminase, APOBEC3G inh)
CCCCNC(=O)C1CCCN1C(=O)Nc1cccc(C)c1 (stereo not drawn)	none (no result: FAS TE block, A3A deaminase, APOBEC3G inh)
C[C@@H](NC(=O)/C(C#N)=C/c1ccc(O)c(O)c1)c1ccccc1	none
Cc1cccc(C(=O)NNC(=O)c2ccc(F)cc2)c1	none
Cc1ccc(-c2n[nH]c3c2C(c2ccccc2)N(c2ccc(C(=O)O)cc2)C3=O)cc1 (stereo not drawn)	APOBEC3G inh 74.1 | APOBEC3G confirm inactive | UDG ctr A3G inactive
COc1ccc(OCc2n[nH]c(=S)n2Cc2ccco2)cc1	APOBEC3G inh 43.0 | APOBEC3G confirm 71.7 | UDG ctr A3G inactive
S=c1[nH]nc(-c2cccnc2)n1/N=C/c1ccccc1	APOBEC3G inh 44 | APOBEC3G confirm 80 | UDG ctr A3G inactive
CCOC(=O)c1sc(=S)n(C)c1NC(=O)c1cccc(Br)c1	APOBEC3G inh 47.3 | APOBEC3G confirm inactive | UDG ctr A3G inactive
N=c1c2c(n(Cc3ccc(Br)cc3)c3c1CCC3)CCCC2	none
CN(C)c1ccc(/C=C/c2ccc3ccccc3[n+]2C)cc1	none
CC(=O)NCCn1c(SCC(=O)NC2CCCCC2)nc2ccccc2c1=O	none
O=C(Cn1sc2ccccc2c1=O)NC12CC3CC(CC(C3)C1)C2	APOBEC3G inh 78 (no result: NPR2 activator, GC-A act) | APOBEC3G confirm 78 | UDG ctr A3G inactive
O=[N+]([O-])c1cc2c(cc1/C=N/n1c(-c3ccccc3)n[nH]c1=S)OCO2	APOBEC3G inh 55 | APOBEC3G confirm 84 | UDG ctr A3G inactive
COc1ccc(C2CC(=O)N3CN(c4ccc(C)c(Cl)c4)CSC3=C2C#N)cc1 (stereo not drawn)	APOBEC3G inh 52 | APOBEC3G confirm 52
Cc1cc(C)c2c(=O)n(CC(=O)NC3CCCC3)sc2n1	APOBEC3G inh 51 | APOBEC3G confirm 83 | UDG ctr A3G inactive
COc1ccc(OC)c(CCNC(=O)Cn2sc3nc(C)cc(C)c3c2=O)c1	APOBEC3G inh 63 (no result: NPR2 activator, FAS TE block, GC-A act) | APOBEC3G confirm 78
CC(Oc1ccccc1)C(=O)N1CCC2(CC1)Oc1ccc(F)cc1C(=O)C21CC(c2ccc(Cl)cc2)=NO1 (stereo not drawn)	none
S=c1[nH]nc(-c2cccnc2)n1C1CCCCC1	none
Cc1cc(C)cc(C(=O)N2CC(=O)Nc3ccccc32)c1	none
COc1ccc(C2C(C(=O)N3CCOCC3)CC(=O)N2c2ccc(OC)cc2)cc1 (stereo not drawn)	none (no result: FAS TE block, A3A deaminase, APOBEC3G inh)
COc1cc(N=c2ssnc2Cl)cc(OC)c1OC	APOBEC3G inh 72.2 | APOBEC3G confirm 92.9 | UDG ctr A3G inactive
CC1CCN(C(=O)c2ncn3c2C(=O)NC[C@@H]3C)CC1	none (no result: FAS TE block, A3A deaminase, APOBEC3G inh)
O=C(Cc1ccc(NC(=O)C2CCCN(C(=O)c3ccccc3)C2)cc1)Nc1cccc(C(=O)N2CCCC2)c1 (stereo not drawn)	none (no result: FAS TE block, A3A deaminase, APOBEC3G inh)
